Screens (PubChem)
In the library only some 2.3% were active in any assay of this set; here they are far more common.
CHRM1 antagonist = antagonists of human M1 muscarinic receptor | P11229 | CHO-K1 hM1, Fluo-8 calcium fluorescence, ACh EC80 antagonist | inhibition, % at 3 µM | actives 1.3% (n = 360,000) | AID 588852;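 active = percent inhibition above its own plate's cutoff, namely the mean of that plate's compound wells plus 3 SD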;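 note: peak over basal fluorescence ratio during 140 s after agonist addition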
Target sequence (P11229 whole entry, looked up): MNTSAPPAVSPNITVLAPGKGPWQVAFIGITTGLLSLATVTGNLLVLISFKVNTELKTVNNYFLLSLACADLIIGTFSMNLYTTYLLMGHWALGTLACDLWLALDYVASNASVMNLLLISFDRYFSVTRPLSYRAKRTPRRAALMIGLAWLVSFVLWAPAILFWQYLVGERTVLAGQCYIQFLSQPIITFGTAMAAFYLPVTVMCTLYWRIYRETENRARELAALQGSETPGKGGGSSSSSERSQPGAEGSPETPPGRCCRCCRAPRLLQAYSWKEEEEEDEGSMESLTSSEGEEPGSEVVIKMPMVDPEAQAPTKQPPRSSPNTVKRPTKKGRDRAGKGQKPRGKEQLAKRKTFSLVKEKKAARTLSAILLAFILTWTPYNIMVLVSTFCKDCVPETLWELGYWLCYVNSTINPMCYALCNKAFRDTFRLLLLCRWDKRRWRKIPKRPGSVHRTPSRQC
CHRM1 agonist = activates human CHRM1 receptor. CHO-K1 hM1, Fluo-8 calcium fluorescence, agonist mode; 0% DMSO, 100% acetylcholine EC100. activation, % at 3 µM. actives 0.33% (n = 360,000). AID 588814;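 active = activation above the run's mean compound activation plus 3 SD, cut at about 16% in these data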;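 note: peak over basal fluorescence ratio within a 140 s kinetic read after compound addition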
CHO-K1 Ca PAM = M1 PAM counterscreen hit in parental CHO-K1 cells; ATP EC20, Fluo-8 calcium fluorescence; 0% at ATP EC20, 100% at ATP max; activation, % at 3 µM; actives 0.02% (n = 360,000); AID 602247;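 active = activation above the run cutoff, the mean activation of all test compounds plus 3 SD, cut at about 40% in these data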;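 note: peak over basal fluorescence ratio in a 140 s read after ATP addition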
CHRM1 PAM = positive allosteric modulators of human M1 muscarinic receptor. P11229. CHO-K1 hM1, Fluo-8 calcium fluorescence, ACh EC20; 0% = ACh EC20, 100% = maximal ACh. activation, % at 3 µM. actives 0.088% (n = 360,000). AID 588819; in the data active = activation above about 19%, passing the limit was not always enough
CHO-K1 Ca antag = M1 antagonist counterscreen hit in parental CHO-K1 cells. ATP-induced calcium, Fluo-8 fluorescence. actives 0.6% (n = 360,000). inhibition, % at 3 µM;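 active = inhibition above a per-plate cutoff, the plate's mean sample inhibition plus 3 SD, cut at about 24% in these data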
CHO-K1 Ca ag = nonselective activator or artifact in parental CHO-K1 cells; Fluo-8 calcium fluorescence; scaled to maximal ATP response, vehicle zero; activation, % at 3 µM; actives 0.48% (n = 360,000); AID 602248; in the data active = activation above about 15%;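 note: untransfected CHO-K1 host cells lacking M1 receptor as counterscreen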
Hits are given with their value; - = inactive; . = not tested or not shown.

SMILES | CHRM1 antagonist | CHRM1 agonist | CHO-K1 Ca PAM | CHRM1 PAM | CHO-K1 Ca antag | CHO-K1 Ca ag
CC(C(=O)Nc1nc(-c2ccc(F)c(F)c2)cs1)N1C(=O)C2CC=CCC2C1=O (centres undefined) | 30.7 | - | - | - | - | -
CC(CCCN(C)C)C(Cc1ccccc1)c1ccccc1 (centres undefined) | 80 | - | - | - | - | -
O=C(CCNC(=O)C1CCN(S(=O)(=O)c2ccc(F)cc2)CC1)NCc1cccnc1 | - | - | - | - | - | -
CCN(CC)CCNC(=O)c1cc(S(=O)(=O)N2CCc3ccccc32)cn1C | - | - | - | - | - | -
O=C(Nc1ccc(N2CCN(c3ncccc3C(F)(F)F)CC2)nc1)c1cccs1 | 45.5 | - | - | - | - | -
Cc1c(C(=O)NCc2ccc(Cl)c(Cl)c2)sc(=O)n1Cc1ccc(S(=O)(=O)N(C)C)cc1 | - | - | - | - | - | -
CCNc1ncnc2c1cnn2C1CCCO1 (centres undefined) | - | - | - | - | - | -
Cc1ccc(NC(=S)N2C3CCCC2CC(NC(=O)C2CC2)C3)cc1C (centres undefined) | - | - | - | - | - | -
Cc1cccc(OCCCC(=O)NC2CCCCC2)c1 | - | - | - | - | - | -
O=C(NC1CCCCC1)N1CCN(c2ccc([N+](=O)[O-])cc2)CC1 | 27.2 | - | - | - | - | -
CC(CCc1ccccc1)NC(=O)COC(=O)c1ccccc1O (centres undefined) | - | - | - | - | - | 15.8
COc1ccc(NC(=O)CCCNC(=O)Cn2cnc3sc(C)c(C)c3c2=O)c(OC)c1 | 22 | - | - | - | - | -
COC(=O)c1ccc(C2C(C(=O)Nc3ccc(C)cc3C)=C(C)Nc3ncnn32)cc1 (centres undefined) | - | - | - | - | 24 | -
OCC1(Cc2ccccc2F)CCCN(CCc2ccccc2)C1 (centres undefined) | 31.1 | - | - | - | - | -
CC(C)N(CC#CC(O)(c1ccccc1)c1ccccc1)CCO | 83.6 | - | - | - | - | -
COc1cccc(CN2CC(C(=O)NCCCn3cccn3)CCC2=O)c1 (centres undefined) | - | - | - | - | - | -
CCn1c(CCn2ccnc2C)n[nH]c1=S | - | 28 | - | - | - | -
O=C(COC(=O)CCNS(=O)(=O)c1cccs1)Nc1ccccc1 | - | - | - | - | - | -
CCOC(=O)C1CCCN(C(=S)NC2CCCC2)C1 (centres undefined) | - | 51 | - | - | - | -
COC(=O)c1ccc(C23CC4(C2)[C@H](CN(C)[C@@H]4c2ccccc2)C3c2ccc(C(F)(F)F)cc2)cc1 (some centres undefined) | - | - | - | - | - | -
O=C(Nc1nnc(-c2ccc3c(c2)CCCC3)o1)c1ccccc1Cl | - | - | - | - | - | -
Cc1ccc(C(=O)C(C)OC(=O)c2n[nH]c(=O)c3ccccc23)cc1 (centres undefined) | - | - | - | - | - | -
CCOC(=O)c1ccc(NC(=O)CSc2nc3cccnc3n2C)cc1 | - | - | - | - | 34 | -
CCn1c(=O)c(C(=O)Nc2nc3ccccc3[nH]2)c(O)c2ccccc21 | 51 | - | - | - | - | -
COc1ccc(NC(=O)CSCC(=O)N(C)Cc2cccc(OC)c2OC)cc1 | - | - | - | - | 26.0 | -
SMILES | CHRM1 antagonist | CHRM1 agonist | CHO-K1 Ca PAM | CHRM1 PAM | CHO-K1 Ca antag | CHO-K1 Ca ag
Cc1ccc(N(C)S(=O)(=O)c2cccc(C(=O)OCC(=O)c3c(N)n(C)c(=O)n(C)c3=O)c2)cc1 | 33 | - | - | - | - | -
O=C1CC(N2CCN(c3ccc(O)cc3)CC2)C(=O)N1Cc1cccs1 (centres undefined) | - | - | - | - | - | -
O=C(CCc1ccccc1)NC(=S)Nc1ccc2c(c1)C(=O)OC2 | - | - | - | - | - | 15.5
C=CCC1(CC=C)CCCN1C(=O)c1cc(COc2ccc(C)nc2)on1 | 55 | - | - | - | 49 | 16
CN(CCc1ccccc1)C(=O)c1ccc(NC(=O)Cc2ccc(NC(=O)C3CCN(C(=O)CCc4ccccc4)CC3)cc2)cc1 | - | - | - | - | - | -
O=C(CSC1=NS(=O)(=O)c2cc(Cl)ccc2N1)NCc1ccc(F)cc1 | - | - | - | - | 29.7 | -
O=S(=O)(NC1CCCCC1N1CCCCC1)c1ccccc1 (centres undefined) | - | - | - | - | - | -
CC(C)(C)OC(=O)NCc1ccc(CNC(=O)c2nc[nH]c2C(=O)NCc2ccccc2)cc1 | - | - | - | - | - | -
C[C@H](NC(=O)c1nc[nH]c1C(=O)NCC(=O)OCc1ccccc1)C(=O)OCc1ccccc1 | - | - | - | - | - | -
CC(=O)c1ccc(S(=O)(=O)N2CCN(CC(=O)Nc3ccccc3C(=O)NC3CC3)CC2)cc1 | 37 | - | - | - | - | -
Cc1c(NC(=O)c2cc(C(C)C)on2)c(=O)n(-c2ccccc2)n1C | 36 | - | - | - | - | -
Cc1ccc(/C=C2\C(=O)NC(=O)N2C)o1 | - | - | - | - | - | -
O=[N+]([O-])c1ccc(N2CCN(Cc3ccccc3)CC2)c2c1no[n+]2[O-] | 35 | - | - | - | - | 19
Cc1noc(C(C)C)c1C(=O)Nc1ccc(-c2nnc3n2CCCCC3)cc1 | 32.5 | - | - | - | - | -
Cc1ccccc1OCCn1c(S(=O)(=O)O)nc2c(N)ncnc21 | - | - | - | - | - | -
COc1ccc(CC(=O)Nc2c3c(nn2C(C)(C)C)CS(=O)(=O)C3)cc1 | - | - | - | - | - | -
O=C(NCC1CCCO1)C(c1ccc(F)cc1)N(C(=O)Cn1nnc(-c2ccc(F)cc2)n1)c1cccc(O)c1 (centres undefined) | 36 | - | - | - | - | -
COc1ccc2sc(-c3ccc(N(C)C)cc3)c(-c3cnc(OC)nc3)c2c1 | - | - | - | - | - | -
Cc1ccc(NC(=O)CSCC(=O)Nc2cc(Cl)ccc2N2CCOCC2)cc1 | - | - | - | - | - | -
COc1ccc(S(=O)(=O)N2CCN(C(=O)c3ccc(=O)[nH]n3)CC2)cc1OC | - | - | - | - | - | 16.2
Cc1ccc(C(=O)Sc2cccccc2=O)cc1 | 33 | - | - | - | 35 | -
Cc1ccc2c(=O)c(CN3CCCCCC3)c(C)[nH]c2c1C | 72.0 | - | - | - | - | -
COc1ccccc1NC(=O)N(C)C[C@H]1Oc2ncc(C#CCN(C)C)cc2C(=O)N([C@H](C)CO)C[C@H]1C | - | - | - | - | - | -
O=C(NC(=S)NCCC1=CCCCC1)c1ccccc1Br | - | - | - | - | - | -
CC1SC(=S)N(c2ccc(N(C)C)cc2)C1=O (centres undefined) | - | - | - | - | - | -
Cc1c(C(=O)NCc2cccc(C(F)(F)F)c2)sc(=O)n1Cc1cccc(F)c1 | - | - | - | - | - | -
CN(CC(=O)NCc1cccnc1)S(=O)(=O)c1ccc(F)cc1 | - | - | - | - | - | -
Cc1ccc(Cn2nc(C)c(NC(=O)CCCn3nc([N+](=O)[O-])c(Cl)c3C)c2C)cc1 | - | - | - | 21 | - | -
CCN(CC)CC#CCC(C)(c1ccccc1)c1ccccc1 | 72.3 | - | - | - | - | -
CC1=CC(C)(C)N(C(=O)c2ccccc2)c2ccc(C)cc21 | - | 27.7 | - | - | - | -
